# High-throughput results deposited in PubChem by National Center for Advancing Translational Sciences (NCATS).
# An excerpt weighted towards active compounds, which were near 3.4% of everything screened.
# Mito fusion act – blocks mitochondrial division or promotes mitochondrial fusion; S. cerevisiae fusion-defective mutant growth rescue, CellTiterGlo 48 h; Potency, µM (top dose mostly 46.1 µM), inactives show at the highest dose growth rescue (activation), hits mostly activators; 320,000 compounds, 0.23% hits; further: % of control where 0% means no effect; nearly all actives have a fitted effect of over 45% in size
#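 Yeast fusion mutant, YPEG (non-fermentable carbon), compound, 48 h at 37C non-permissive; CellTiterGlo added, 10 min RT, luminescence read. Rescued growth = division inhibition.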
# VDR inhibitor – blocks the human vitamin D receptor; P11473; VDR-SRC2-3 peptide fluorescence polarization, 2 h; AID 504847; 400,000 compounds, 0.93% hits; Potency, µM, without a hit: max response, negative = inhibition, hits mostly inhibitors; further: on the % scale 0 is the no-effect control and ±100 the full control effect
#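 Fluorescence polarization assay of small-molecule disruption of VDR binding to coregulator peptide SRC2-3. Compounds and controls pin-transferred, then read after 2 h incubation at ambient room temperature.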
# PKM2 activator – increases activity of human pyruvate kinase M2 | P14618 | purified PKM2, Kinase-Glo ATP luminescence, activation; response scale: 0% is enzyme alone, no compound | Potency, µM (top dose mostly 57.5 µM), for the others: top-dose activation, actives largely listed as activators | 260,000 compounds, 0.34% hits; further: on the % scale 0 is the no-effect control and ±100 the full control effect; nearly all actives have a fitted effect of over 55% in size
# Target sequence (P14618 whole entry, looked up): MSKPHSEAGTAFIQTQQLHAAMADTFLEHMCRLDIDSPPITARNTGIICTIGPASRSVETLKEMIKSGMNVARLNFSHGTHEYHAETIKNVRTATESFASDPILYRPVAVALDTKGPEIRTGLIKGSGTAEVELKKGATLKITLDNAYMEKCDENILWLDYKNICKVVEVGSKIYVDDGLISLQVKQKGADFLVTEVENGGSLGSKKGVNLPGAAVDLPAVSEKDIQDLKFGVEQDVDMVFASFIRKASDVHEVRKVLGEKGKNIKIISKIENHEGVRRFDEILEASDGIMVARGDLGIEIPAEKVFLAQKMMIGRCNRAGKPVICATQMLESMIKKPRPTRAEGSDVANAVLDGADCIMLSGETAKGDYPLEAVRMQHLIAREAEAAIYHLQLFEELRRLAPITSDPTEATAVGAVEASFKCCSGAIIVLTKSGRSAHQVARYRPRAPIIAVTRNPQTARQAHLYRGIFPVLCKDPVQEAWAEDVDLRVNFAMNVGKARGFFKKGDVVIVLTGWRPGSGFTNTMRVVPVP
#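 hPK-M2, >95% pure; 0.1 mM ADP / 0.5 mM PEP final; imidazole pH7.2 buffer w/ 7 mM MgCl2, 50 mM KCl; 1 h RT; Kinase-Glo lum. Intermediate enzyme activity for dual inhibitor/activator qHTS.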
# KAT2A inh – GCN5L2 (KAT2A) acetyltransferase inhibition. Q92830. GCN5L2 HAT assay, ThioGlo1 CoA-SH fluorescence. Potency, µM (doses to about 58.9 µM), without a hit: at the top dose activity change, negative = inhibition, most hits filed as inhibitors. 390,000 compounds, 0.21% hits; further: on the % scale 0 is the no-effect control and ±100 the full control effect
#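 Fluorescence readout, Ex340nm/Em540nm: ThioGlo1 (50uM final) reacts with free CoA thiol released as 20nM GCN5L2 acetylates H3(1-25) peptide (75uM) using acetyl-CoA (70uM). Compound and enzyme sat 15 min beforehand; 20 min room-temperature reaction.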
# GLS inh – blocks human kidney-isoform glutaminase activity; 410,000 compounds, 0.21% hits; GLS enzymatic activity, qHTS titration; AID 624170; Potency, µM (highest dose often 45.5 µM), inactives show at the highest dose activity change, negative = inhibition, hits mostly inhibitors; further: on the % scale 0 is the no-effect control and ±100 the full control effect
#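 Enzyme dispensed in phosphate buffer (45 mM, pH 8.2, 0.02% Tween-20), compounds pinned in, then 1 mM L-glutamine solution and the glutamate oxidase–HRP–Amplex Red mix added; fluorescence read immediately and again after 30 min at room temperature.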
# PLK1 PBD block – PLK1 (human) polo-box domain binding inhibition; P53350; Plk1 PBD binding of FITC phosphopeptide, fluorescence polarization; Potency, µM, for the others: max response, negative = inhibition, most hits filed as inhibitors; 360,000 compounds, 2.8% hits; AID 720504; further: series mostly up to about 57 µM; on the % scale 0 is the no-effect control and ±100 the full control effect; nearly all actives have a fitted effect of over 65% in size
# Active calls of the source: *; ? = inconclusive; . = no result shown; ! = a repeat was not active; [ ] = remark or other dose. The call rests on the fitted dose curve; in most records, active means well fitted curve in the direction sought with a large enough effect; inconclusive means small, poorly fitted or top-dose-only effect, or another doubt; inactive means no such curve, though single readings can be large; an effect the other way counts as inactive or inconclusive. Potency means the concentration at half of the fitted maximal effect.
SMILES,Mito fusion act,VDR inhibitor,PKM2 activator,KAT2A inh,GLS inh,PLK1 PBD block
COc1ccc(CN2CC(C(=O)NCCC(C)C)CC2=O)cc1 (stereo unspecified),29.6%,-14.4%,12.1%,-11.0%,4.0%,0.1%
CC(C)C(c1nnnn1C(C)(C)C)N1CCN(c2cccc(Cl)c2)CC1 (stereo unspecified),?,-2.9%,-2.1%,-6.0%,?,2.99µM*
Cc1cccc(NC(=O)C2CCN(S(=O)(=O)c3ccc(F)cc3)CC2)c1C,.,23.3%,.,-4.8%,1.7%,.
COc1ccc(S(=O)(=O)n2nc(OC(=O)c3ccncc3)cc2N)cc1,-1.0%,?,-1.7%,-1.7%,29.3%,26.7µM*
COc1ccc(CC(=O)Nc2nc(C)cs2)cc1S(=O)(=O)N1CCOCC1,2.3%,6.5%,.,-4.4%,-5.8%,-2.3%
COC(=O)[C@]12CCCCC=C1N(CCc1ccc(OC)c(OC)c1)C(=O)[C@H](CC(=O)NCCCN1CCCC1=O)C2,.,.,.,.,.,-2.4%
CCN1C(=O)S/C(=C/c2c(OCc3ccc(C(=O)O)cc3)ccc3ccccc23)C1=O,.,?,-6.4%,?,19.2%,37.7µM*
CCN(CC)CCC(=O)c1ccc(F)cc1,-5.0%,-6.6%,2.8%,-2.5%,-0.4%,10.6µM*
COc1cccc(C2NC(=O)c3sc(=S)n(-c4ccccc4)c3N2)c1 (stereo unspecified),0.4%,?,0.7%,-4.4%,23.8%,-29.7%
O=C(Nc1nnc([C@@H]2C[C@H](O)[C@@H](CO)O2)s1)c1c(F)cccc1F,.,.,.,.,-9.5%,3.9%
CCOc1ccc(C(=O)Nc2ccc(-c3nnc4n3CCCCC4)cc2)cc1OCC,.,4.7%,.,-8.9%,-8.1%,.
Cc1cc(Br)cn2c(Cc3ccsc3)c(-c3cccc(Br)c3)nc12,.,.,.,.,-3.1%,7.0%
CCOC(=O)c1c(NC(=O)Cn2cnc([N+](=O)[O-])n2)sc(C)c1C,5.8%,-10.2%,0.0%,-1.4%,6.5%,23.8µM*
CCc1nc2ccc(C(=O)NCCc3ccco3)cc2nc1CC,9.1%,-4.5%,28.6%,-1.5%,-11.8%,-19.5%
Cc1ccc(NC(=O)c2ncn(CCCN(C)CCc3ccccn3)n2)cc1C,.,1.5%,.,.,-0.5%,-10.7%
CCc1ccc(NCc2cc3cc(OC)c(OC)cc3n(CC(=O)Nc3ccc(F)cc3)c2=O)cc1,.,-6.3%,.,-12.9%,?,.
CC(C)(C)C(=O)OCc1cn(-c2ccc(Cl)cc2)nn1,-12.8%,-2.8%,-0.7%,-14.8%,2.6%,-2.6%
CC1=C(C(=O)Nc2ccccc2)C2(CCCCC2)C(C#N)=C(SCC(N)=O)N1,1.9%,?,4.0%,-7.3%,?,3.36µM*
O=C(Cc1ccccc1)NCc1n[nH]c(=S)n1-c1ccc(Br)cc1,11.7%,?,-7.2%,-6.9%,?,10.6µM*
O=C(O)c1ccc(-c2nc(-c3ccc(Cl)cc3Cl)cs2)cc1,?,19.4%,-0.5%,-7.3%,10.4%,0.0%
Cc1cccc(N2CCN(C(c3ccc(F)cc3)c3nnc(-c4ccccc4)o3)CC2)c1C (stereo unspecified),.,7.4%,.,-6.9%,-2.4%,.
Cc1ccc(C)c(S(=O)(=O)Nc2ccc(O)c(C(=O)O)c2)c1,-1.7%,?,-1.6%,0.5%,19.5%,29.9µM*
C#CCCc1cscc1/C=[N+](\[O-])c1ccc(C(=O)OCC)cc1,11.8%,?,.,-7.2%,?,7.52µM*
CC(OC(=O)Cn1nnc2ccccc21)C(=O)NC1CCCC1 (stereo unspecified),4.5%,0.3%,1.3%,-0.2%,4.3%,-4.9%
COCCNC(=S)c1ccc(Br)cc1,-3.1%,?,-1.6%,-9.6%,-5.1%,10.6µM*
SMILES,Mito fusion act,VDR inhibitor,PKM2 activator,KAT2A inh,GLS inh,PLK1 PBD block
CCCCNC(=O)c1ccc2c(c1)NC(=O)C(CS(=O)(=O)Cc1ccc(C)cc1)N2 (stereo unspecified),.,1.7%,.,-5.0%,-18.7%,.
COCCNC(=O)C/C(C)=N/NC(=O)C(=O)NC1CCCCC1,2.9%,3.5%,-4.4%,-4.0%,0.0%,23.8µM*
COc1cccc(NC(=O)COC(=O)c2cc(=O)c3ccccc3o2)c1,-4.6%,?,.,1.0%,2.9%,-8.7%
CCc1[nH]c(=O)[nH]c1C(C)S(=O)(=O)c1ccc(C)cc1 (stereo unspecified),-0.6%,-13.7%,0.1%,1.5%,-5.7%,11.9µM*
COc1cc(/C=N/n2c(-c3ccccc3)n[nH]c2=S)cc(OC)c1O,-5.2%,18.9%,1.7%,-5.7%,4.47µM*,-4.6%
Cc1cccc(NC(=S)NNC(=O)COc2ccc(Cl)cc2Cl)c1,22.4µM*,-21.4%,-14.3%,27.9%,5.9%,-13.1%
Cc1ccc(-n2c3c(c(=O)[nH]c2=O)C(NS(=O)(=O)c2ccc(C)cc2)(C(F)(F)F)C(=O)N3)cc1 (stereo unspecified),-1.9%,-23.6%,-1.6%,1.0%,-3.1%,-4.4%
CCOC(=O)c1c(NC(=O)/C=C/c2ccc(OC)c(OC)c2)sc(C(C)=O)c1C,.,?,.,6.1%,-14.5%,.
CCSc1nc2ccccc2n1C(=O)/C=C\c1ccc(OC)c(OC)c1,-2.3%,50.1µM*,1.5%,-13.7%,-0.4%,-2.0%
CCOCCCNC(=S)NCCCNc1nc2c(C)cc(C)cc2cc1C#N,-0.3%,?,2.5%,-3.3%,-5.6%,23.8µM*
COc1cc(/C=C(\C#N)C(=O)c2ccc(O)c(O)c2)cc(I)c1O,23.1µM*!,?,.,-23.7%,12.8%,40.2%
COc1ccc(C2=NOC(C(=O)NCc3ccccn3)C2)cc1 (stereo unspecified),-3.1%,-5.2%,-5.7%,0.3%,25.1%,26.7µM*
COC(=O)c1ccccc1NC(=O)CSc1n[nH]c(-c2cccnc2)n1,-0.5%,-15.8%,-0.4%,-0.2%,0.0%,21.2µM*
O=C1NN(c2ccc(Br)cc2)C(=O)/C1=C\c1ccc(O)cc1O,-7.2%,-2.4%,2.1%,-18.9%,34.2%,29.9µM*
O=C1Nc2cc(Br)ccc2C1(O)c1ccccc1O (stereo unspecified),-2.1%,1.7%,.,2.0%,5.8%,-3.8%
CCC1CCCCN1Cc1nc2c(c(=O)n(C)c(=O)n2C)n1Cc1c(F)cccc1Cl (stereo unspecified),.,5.6%,.,.,.,.
O=[N+]([O-])c1ccc2c(c1)ncn2-c1ccccc1,2.7%,4.8%,-5.5%,-3.3%,1.2%,-4.0%
Cc1ccc(-n2nc(-c3cccnc3)cc2C(=O)N2CCOCC2)c(C)c1,0.2%,-6.8%,0.2%,-7.8%,-12.4%,?
O=C(C1CCCO1)N1CCN(C(=S)Nc2ccc(Br)cc2)CC1 (stereo unspecified),2.1%,-15.7%,-2.0%,-2.9%,6.0%,-6.6%
O=C(Nc1nnc(-c2ccncc2)s1)C1CCCO1 (stereo unspecified),4.9%,-1.2%,7.6%,-27.6%,-11.7%,21.2µM*
O=C(Nc1ccc(-c2nc3cc(Cl)ccc3o2)cc1)c1cc(Br)ccc1Cl,.,-15.3%,.,-4.4%,0.3%,.
Cc1ccc(/C=C/C(=O)O)cc1S(=O)(=O)Nc1ccc(C(=O)O)cc1,-2.2%,-7.9%,-3.4%,0.4%,3.4%,26.7µM*
CCC(=O)Nc1ccc2nc(C3CC3)n(Cc3ccc(C(C)(C)C)cc3)c(=O)c2c1,13.8%,?,-1.7%,-0.7%,7.4%,11.9µM*
CCOC(=O)CSC1=NC(=O)/C(=C/c2ccc(Br)cc2)S1,-19.2%,?,-5.1%,-9.3%,0.0%,0.844µM*
CCc1ccc(/C=C/C(=O)c2cc(Br)ccc(=O)c2O)cc1,7.0%,20µM*,0.7%,?,4.3%,21.2µM*
